Experimental findings from PubChem BioAssay (NCI) are described below.

Molecules are shown by their SMILES. About 79,000 compounds went through this panel and 15% of them were active in at least one assay; those are over-represented in the sample as a whole. Unmarked numbers belong to inactive results. Calls of active or inactive are those of the source. No stated cut-off is given here; in the data, active means growth inhibition above about 70%; inactive means the rest.

Assay [1] is described as follows: NCI Yeast Anticancer Drug Screen. Data for the rad50 strain (AID 155).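 Further: 0% = growth of vehicle-only cultures of the same strain.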 Particulars: S. cerevisiae rad50 strain growth inhibition, active compounds read high. In short, it runs like this:
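Yeast carrying a defined DNA repair defect were exposed to test compounds, and growth was compared with vehicle-treated controls to give percent inhibition.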

Assay [2] can be described thus: NCI Yeast Anticancer Drug Screen. Data for the mec2-1 strain (AID 157). Particulars: S. cerevisiae mec2-1 strain, active compounds read high. In short, it runs like this: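 Mutant yeast (mec2-1) grown with compound; growth inhibition relative to vehicle control reported.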
Assay [3] in a line: NCI Yeast Anticancer Drug Screen. Data for the sgs1 mgt1 strain (AID 161).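 Further: 0% = growth of cultures given vehicle only.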 Particulars: S. cerevisiae sgs1 mgt1 strain, active compounds read high. In short, it runs like this: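 Compounds are added to genetically altered yeast, and growth is compared with cultures given vehicle alone to give percent inhibition.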
Assay [4] is described as follows: NCI Yeast Anticancer Drug Screen. Data for the cln2 rad14 strain (AID 165).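 Further: 0% = growth equal to vehicle treated cultures.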 As to conditions: S. cerevisiae cln2 rad14 strain, active compounds read high. In outline:
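Readout is yeast growth inhibition versus vehicle-treated controls, using a strain with cln2 and rad14 alterations exposed to compound.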

Assay [5] in a line: NCI Yeast Anticancer Drug Screen. Data for the bub3 strain (AID 167). Particulars: S. cerevisiae bub3 mutant strain, active compounds read high. In short, it runs like this: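 Compounds were applied to a genetically altered yeast strain carrying a cell-cycle control defect. Growth inhibition was scored against vehicle-treated controls.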
Assay [6] is described as follows: NCI Yeast Anticancer Drug Screen. Data for the mlh1 rad18 strain (AID 175). As to conditions: S. cerevisiae mlh1 rad18 strain growth inhibition, active compounds read high. In outline:
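Genetically defined yeast (DNA repair-deficient) exposed to compounds; growth inhibition determined relative to vehicle.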

[7] abbreviates: at 5.0 µM (retest, dose inferred, filed as 0.5).
The mark [8] stands for this setting: at 50.0 µM (retest, dose inferred, filed as 5.0).

Regarding `O=C(CBr)OCC(Br)CBr` (stereo not given), the growth inhibition was 98% (active) in assay [1] (setting [7]); 39% in assay [1] (setting [8]); 99.2% (active) in assay [1] (at 50.0 µM); 99% (active) in assay [2] (setting [7]); 50% in assay [2] (setting [8]); 99% (active) in assay [2] (at 50.0 µM). Further, the growth inhibition in assay [3] (setting [7]) was 99% (active); in assay [3] (setting [8]), 36%; in assay [3] (at 50.0 µM), 99.3% (active); in assay [4] (setting [7]), 97% (active); in assay [4] (setting [8]), -4%; in assay [4] (at 50.0 µM), 98.8% (active). The growth inhibition was 99% (active) in assay [5] (setting [7]); 83% (active) in assay [5] (setting [8]); 99.3% (active) in assay [5] (at 50.0 µM); 99% (active) in assay [6] (setting [7]); 49% in assay [6] (setting [8]); 98.8% (active) in assay [6] (at 50.0 µM).
As for `COc1c[c]([Hg][O]C(C)=O)c(OC)c(NC(=O)CC(C)=O)[c]1[Hg][O]C(C)=O`, the growth inhibition was 97% (active) in assay [1] (setting [7]); 95% (active) in assay [1] (setting [8]); 89.7% (active) in assay [1] (at 50.0 µM); 99% (active) in assay [2] (setting [7]); 96% (active) in assay [2] (setting [8]); 92.5% (active) in assay [2] (at 50.0 µM). Besides, the growth inhibition is 100% (active) in assay [3] (setting [7]); 93% (active) in assay [3] (setting [8]); 92.5% (active) in assay [3] (at 50.0 µM); 43% in assay [4] (setting [7]); 96% (active) in assay [4] (setting [8]); 90% (active) in assay [4] (at 50.0 µM). The growth inhibition in assay [5] (setting [7]) was 99% (active); in assay [5] (setting [8]), 96% (active); in assay [5] (at 50.0 µM), 90.8% (active); in assay [6] (setting [7]) it was 95% (active); in assay [6] (setting [8]) it was 95% (active); in assay [6] (at 50.0 µM) it was 88.6% (active).
With `CC1=C[C@H]2O[C@H]3C[C@H]4OC(=O)/C=C\C=C\C(=O)OCC[C@@H](C)[C@H](O)C(=O)OC[C@@]2(CC1)[C@@]4(C)[C@]31CO1`, the growth inhibition in assay [1] (setting [7]) was 99% (active); in assay [1] (setting [8]), 99% (active); in assay [1] (at 50.0 µM) it was 92% (active); in assay [2] (setting [7]), 100% (active); in assay [2] (setting [8]), 99% (active); in assay [2] (at 50.0 µM), 92.9% (active). For the same molecule, the growth inhibition in assay [3] (setting [7]) is 100% (active); in assay [3] (setting [8]), 99% (active); in assay [3] (at 50.0 µM) it was 92.8% (active); in assay [4] (setting [7]), 98% (active); in assay [4] (setting [8]), 98% (active); in assay [4] (at 50.0 µM) it was 90.3% (active). Besides, the growth inhibition in assay [5] (setting [7]) was 100% (active); in assay [5] (setting [8]) it was 98% (active); in assay [5] (at 50.0 µM) it was 92% (active); in assay [6] (setting [7]), 98% (active); in assay [6] (setting [8]), 98% (active); in assay [6] (at 50.0 µM), 92% (active).
As for `Nc1ccc(Br)cc1C(=O)c1ccccc1`, the growth inhibition is 12% in assay [1] (setting [7]); 95% (active) in assay [1] (setting [8]); 99% (active) in assay [1] (at 50.0 µM); 11% in assay [2] (setting [7]); 97% (active) in assay [2] (setting [8]); 99% (active) in assay [2] (at 50.0 µM). For the same molecule, the growth inhibition is 32% in assay [3] (setting [7]); 98% (active) in assay [3] (setting [8]); 99.2% (active) in assay [3] (at 50.0 µM); 12% in assay [4] (setting [7]); 95% (active) in assay [4] (setting [8]); 92.5% (active) in assay [4] (at 50.0 µM). The growth inhibition is 6% in assay [5] (setting [7]); 96% (active) in assay [5] (setting [8]); 94% (active) in assay [5] (at 50.0 µM); 14% in assay [6] (setting [7]); 95% (active) in assay [6] (setting [8]); 99.2% (active) in assay [6] (at 50.0 µM).
Consider `O=[N+]([O-])c1ccc(C(Br)Br)cc1`, for which the growth inhibition in assay [1] (setting [7]) was 93% (active); in assay [1] (setting [8]), 99% (active); in assay [1] (at 50.0 µM), 99.6% (active); in assay [2] (setting [7]), 74% (active); in assay [2] (setting [8]), 99% (active); in assay [2] (at 50.0 µM), 99.6% (active). In addition, the growth inhibition in assay [3] (setting [7]) is 79% (active); in assay [3] (setting [8]), 99% (active); in assay [3] (at 50.0 µM), 99.7% (active); in assay [4] (setting [7]), 70% (active); in assay [4] (setting [8]), 99% (active); in assay [4] (at 50.0 µM) it was 98.6% (active). The growth inhibition in assay [5] (setting [7]) was 74% (active); in assay [5] (setting [8]) it was 99% (active); in assay [5] (at 50.0 µM), 99.5% (active); in assay [6] (setting [7]) it was 97% (active); in assay [6] (setting [8]), 99% (active); in assay [6] (at 50.0 µM), 99.5% (active).
With `CC(=O)OC[C@]12C[C@H](OC(=O)CC(C)C)C(C)=C[C@H]1OC1[C@H](O)[C@@H](OC(C)=O)[C@@]2(C)[C@@]12CO2`, the growth inhibition was 97% (active) in assay [1] (setting [7]); 98% (active) in assay [1] (setting [8]); 92.8% (active) in assay [1] (at 50.0 µM); 98% (active) in assay [2] (setting [7]); 99% (active) in assay [2] (setting [8]); 94.4% (active) in assay [2] (at 50.0 µM). Besides, the growth inhibition was 99% (active) in assay [3] (setting [7]); 99% (active) in assay [3] (setting [8]); 93.8% (active) in assay [3] (at 50.0 µM); 97% (active) in assay [4] (setting [7]); 98% (active) in assay [4] (setting [8]); 91.8% (active) in assay [4] (at 50.0 µM). Further, the growth inhibition in assay [5] (setting [7]) was 98% (active); in assay [5] (setting [8]) it was 99% (active); in assay [5] (at 50.0 µM), 92.2% (active); in assay [6] (setting [7]), 97% (active); in assay [6] (setting [8]), 98% (active); in assay [6] (at 50.0 µM), 92.6% (active).
On to `CC[n+]1c(/C=C/c2ccc(N(CCCl)CCCl)cc2)ccc2cc(Br)ccc21`, for which the growth inhibition in assay [1] (setting [7]) was 97% (active); in assay [1] (setting [8]) it was 97% (active); in assay [1] (at 50.0 µM), 85.5% (active); in assay [2] (setting [7]) it was 96% (active); in assay [2] (setting [8]), 96% (active); in assay [2] (at 50.0 µM) it was 84% (active). In addition, the growth inhibition in assay [3] (setting [7]) was 98% (active); in assay [3] (setting [8]) it was 98% (active); in assay [3] (at 50.0 µM), 82.9% (active); in assay [4] (setting [7]) it was 90% (active); in assay [4] (setting [8]), 90% (active); in assay [4] (at 50.0 µM) it was 82% (active). For the same molecule, the growth inhibition in assay [5] (setting [7]) was 96% (active); in assay [5] (setting [8]) it was 96% (active); in assay [5] (at 50.0 µM), 85.2% (active); in assay [6] (setting [7]), 96% (active); in assay [6] (setting [8]) it was 96% (active); in assay [6] (at 50.0 µM) it was 82.2% (active).
As for `Oc1c(Cl)cc(Cl)c2ccccc12.[Cu+2]`, the growth inhibition in assay [1] (setting [7]) is -5%; in assay [1] (setting [8]), 91% (active); in assay [1] (at 50.0 µM), 99.3% (active); in assay [2] (setting [7]), -34%; in assay [2] (setting [8]) it was 77% (active); in assay [2] (at 50.0 µM), 99.1% (active). Further, the growth inhibition in assay [3] (setting [7]) is -5%; in assay [3] (setting [8]), 91% (active); in assay [3] (at 50.0 µM), 99.2% (active); in assay [4] (setting [7]), -1%; in assay [4] (setting [8]), 32%; in assay [4] (at 50.0 µM) it was 98.7% (active). Further, the growth inhibition is -2% in assay [5] (setting [7]); 93% (active) in assay [5] (setting [8]); 99.5% (active) in assay [5] (at 50.0 µM); 0% in assay [6] (setting [7]); 93% (active) in assay [6] (setting [8]); 99.2% (active) in assay [6] (at 50.0 µM).
On to `NC1=NC(=O)N2CC12` (stereo not given), for which the growth inhibition was 30% in assay [1] (setting [7]); 36% in assay [1] (setting [8]); 48.5% in assay [1] (at 50.0 µM); 13% in assay [2] (setting [7]); 7% in assay [2] (setting [8]); -9.3% in assay [2] (at 50.0 µM). For the same molecule, the growth inhibition in assay [3] (setting [7]) is 25%; in assay [3] (setting [8]), 16%; in assay [3] (at 50.0 µM) it was 8.2%; in assay [4] (setting [7]) it was 20%; in assay [4] (setting [8]), 15%; in assay [4] (at 50.0 µM), 11.4%. In addition, the growth inhibition in assay [5] (setting [7]) was 21%; in assay [5] (setting [8]) it was 18%; in assay [5] (at 50.0 µM), 7%; in assay [6] (setting [7]), 29%; in assay [6] (setting [8]), 52%; in assay [6] (at 50.0 µM), 6.4%.
With `O=[C-]c1ccccc1[C-]=O.[Pd+2].c1ccc([PH+](c2ccccc2)c2ccccc2)cc1.c1ccc([PH+](c2ccccc2)c2ccccc2)cc1`, the growth inhibition is 11% in assay [1] (setting [7]); 44% in assay [1] (setting [8]); 34.6% in assay [1] (at 50.0 µM); 7% in assay [2] (setting [7]); 54% in assay [2] (setting [8]); 35% in assay [2] (at 50.0 µM). The growth inhibition is 23% in assay [3] (setting [7]); 69% in assay [3] (setting [8]); 84.5% (active) in assay [3] (at 50.0 µM); 5% in assay [4] (setting [7]); 40% in assay [4] (setting [8]); -0.7% in assay [4] (at 50.0 µM). Further, the growth inhibition was 4% in assay [5] (setting [7]); 97% (active) in assay [5] (setting [8]); 14.7% in assay [5] (at 50.0 µM); 14% in assay [6] (setting [7]); 80% (active) in assay [6] (setting [8]); 60.9% in assay [6] (at 50.0 µM).
